From PubChem BioAssay (NCATS) come the findings set out here.

Inconclusive results are not listed. Where a call stands in place of a potency, no number is given. Values without a mark were called inactive. Activity calls are given as the source filed them. Calls come from the whole dose curve; as a rule, active = well fitted cell-killing curve with a large enough effect; inconclusive = small, poorly fitted or top-dose-only effect, or effect the other way; inactive = flat fitted curve, though single readings scatter.
Potency is the fitted concentration of half-maximal effect.

The test system of the assay is C33A. Put plainly: Primary qHTS to identify gynecologic anti-cancer compounds using libraries of approved drugs and bioactive compounds (AID 1345084). Note: nearly all actives have a fitted effect of over 55% in size. The conditions noted are these: Gynecologic cancer cell panel viability, ATPlite luminescence, 48 h; series mostly up to 57.5 µM. The procedure, abridged: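 Cytotoxicity screen measuring ATP content by luciferase luminescence. Each compound is applied at five concentrations for 48 h at 37 C with 5% CO2.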
Background: qHTS replaces the single test concentration by a dilution series.
On to `C[C@@H]1C[C@H](C)CN(CCC(=O)Nc2ccc(Br)cc2)C1`, for which the Potency entry was “inactive”. For the compound `O=[N+]([O-])c1cn2c(n1)OC[C@@H](OCc1ccc(-c3ccc(OC(F)(F)F)cc3)nc1)C2`, the Potency entry is “inactive”. For `C=C1CCC2[C@](C)(CCC[C@@]2(C)C=O)[C@H]1CC/C(C)=C/CO` (stereo not given in full), the Potency result was “inactive”. Still for that read-out and setting: the same measure for `COc1ccc(CCc2nc3cc(-c4c(C)noc4C)ccc3n2CC(C)N2CCOCC2)cc1Cl` (stereo not given): “inactive”; for `O=C(NCC(=O)N1CCCC1)Nc1ccc2cnccc2c1`: “inactive”. The same measure, in the same setting: the same measure for `C=C(C)C(=O)O[C@H]1[C@H]2C(=C)C(=O)O[C@@H]2/C=C(\CO)CC/C=C(/C=O)[C@@H]1O`: “inactive”. Turning to `COc1c(C)cc(NC(=O)c2nn(Cc3ccc(F)cc3)c3c2CN(C(=O)c2ccc[nH]2)C[C@]3(C)C(N)=O)cc1C`, the activity change, negative = cytotoxicity was 12.3% [at 11.6 µM]. Turning to `Cc1[nH]c2ccccc2c1CCNCc1ccc(/C=C/C(=O)NO)cc1`, the Potency was 251 nM (active). Consider `O=C(NC1CCC1)c1ccc(C#Cc2cccc(F)c2)nc1`, for which the Potency entry was “inactive”. Same read-out and setting: the same measure for `COc1ccc(NC(=O)C2C[C@H](C)CC[C@H]2C(C)C)cc1` (stereo not given in full): “inactive”; for `COc1cc(OC)c2c(=O)[nH]c(-c3cc(C)c(OCCO)c(C)c3)nc2c1`: “inactive”; for `CC1(C=O)CCCC2(C)C1CCC13CC(CO)C(CCC12)C3` (stereo not given): “inactive”.

Regarding `COc1c2c(nc3occc13)C(CC=C(C)C)(OC)C(O)CC2` (stereo not given), the Potency result was “inactive”. The same measure, in the same setting: the same measure for `Cn1ncnc1[C@@H]1c2n[nH]c(=O)c3cc(F)cc(c23)N[C@H]1c1ccc(F)cc1`: “inactive”; for `O=C(O)c1cccc(-c2ccc(-c3cn(C(=O)N4CCCCC4Cc4ccccc4)nn3)cc2)c1` (stereo not given): “inactive”; for `Cc1cccc(-c2[nH]ncc2-c2ccc(F)c(-c3cnn(CCO)c3)c2)n1`: “inactive”. On to `CC1(C)CCC2(C(=O)OC3OC(COC4OC(CO)C(O)C(O)C4O)C(O)C(O)C3O)CCC3(C)C(=CCC4C5(C)CCC(OC6OCC(O)C(O)C6O)C(C)(C)C5CCC43C)C2C1O` (stereo not given), for which the activity change, negative = cytotoxicity was -1.3% [at 11.6 µM]. In the case of `CC(=O)O[C@@H]1[C@@H](O)[C@H](O[C@@H]2[C@@H](O)[C@@H](O)[C@H](O[C@H]3[C@H](O[C@H]4[C@H](O[C@H]5CC[C@@]6(C)C(CC[C@]7(C)C6CC=C6[C@@H]8CC(C)(C)CC[C@]8(C(=O)O)CC[C@]67C)[C@]5(C)CO)O[C@H](CO)[C@@H](O)[C@@H]4O)OC[C@@H](O)[C@@H]3O)O[C@H]2C)OC[C@H]1O` (stereo not given in full), the activity change, negative = cytotoxicity was -4.66% [at 11.6 µM]. Regarding `CN(C)CC#CCCC(=O)C(O)(c1ccccc1)C1CCC1` (stereo not given), the Potency entry is “inactive”. For `Cc1cn2c(n1)Cc1ccc(Cl)cc1C(c1ccc(N)cc1)=N2`, the Potency entry was “inactive”. Take `CC1(CO)CC(O)[C@]2(C(=O)O)CCC34CC3(C=CC3[C@]5(C)C(CC[C@]34C)C(C)(CO)[C@@H](O)[C@H](O)[C@@H]5O)C2C1` (stereo not given in full): the Potency result is “inactive”. Same read-out and setting: the same measure for `CC(=O)O[C@H]1C[C@@](O)(C(C)C)[C@@H]2[C@@H](OC(=O)c3ccc(O)cc3)CC(C)=CC[C@@]12C`: “inactive”. For `Cc1ccc(C(C)C)c(O[C@@H]2O[C@H](CO)[C@@H](O)[C@H](O)[C@H]2O)c1`, the Potency entry was “inactive”. Still for that read-out and setting: the same measure for `O=C1Nc2ccccc2-c2nc3ccccc3c(=O)n2-c2c(O)cccc21`: “inactive”. Take `COc1ccc(CN2CCN(CCCSc3cc(C(C)(C)C)c(O)c(C(C)(C)C)c3)CC2)c(OC)c1OC`: the activity change, negative = cytotoxicity is 1.62% [at 11.6 µM]. As to `CN(C)c1ccnc2sc3c(=O)n(N4CCCCCC4)cnc3c12`, the Potency result was “inactive”. For the compound `Cc1c(C(=O)NCc2cccnc2)nn(-c2ccc(Cl)cc2Cl)c1-c1ccc(Cl)cc1`, the Potency entry was “inactive”. Consider `CC(C)=CCc1cc2c(cc1O)OC[C@H]1c3ccc(O)cc3O[C@@H]21`, for which the Potency entry was “inactive”. Same read-out and setting: the same measure for `Cn1cc(-c2ccc(F)c(C(F)(F)F)c2)nc1C1CCN(c2ncnc3[nH]ncc23)CC1`: “inactive”. On the same count and under the same terms, the entry for `O=C(O)CCc1nccc2c1[nH]c1ccccc12` is “inactive”; for `NS(=O)(=O)c1ccc(N2CCN(CC[C@@H]3OCCc4ccccc43)CC2)cc1` it is “inactive”.

`CC1(C)CC[C@]23CO[C@@]4(CCC5[C@@]6(C)CC[C@H](O[C@@H]7OC[C@H](O[C@@H]8O[C@H](CO)[C@@H](O)[C@H](O)[C@H]8O[C@@H]8OC[C@@H](O)[C@H](O)[C@H]8O)[C@H](O)[C@H]7O)[C@@](C)(CO)C6CC[C@@]5(C)[C@]4(C)CC2=O)[C@@H]3C1` (stereo not given in full): the activity change, negative = cytotoxicity was -27.4% [at 11.6 µM]. For the compound `Cc1ccc(CNc2ncnc3ccc(-c4ccc(CO)o4)cc23)o1`, the Potency result was “inactive”. In the case of `C/C(=C/CO)CCC1C(C)CCC2C(C)(C)CCCC12C` (stereo not given), the Potency result was “inactive”. With `C[C@@H]1O[C@@H](O[C@H]2CC[C@@]3(C)C(CC[C@]4(C)C3CC=C3[C@@H]5CC(C)(C)CC[C@]5(C(=O)O[C@@H]5O[C@H](CO)[C@@H](O)[C@H](O)[C@H]5O)CC[C@]34C)[C@]2(C)CO)[C@H](O)[C@H](O[C@@H]2O[C@H](CO)[C@@H](O)[C@H](O)[C@H]2O)[C@H]1O` (stereo not given in full), the activity change, negative = cytotoxicity was -20.9% [at 11.6 µM]. Regarding `C[C@H](Nc1cc2c(-c3ccc4c(c3)OCO4)noc2cn1)c1ccccc1`, the Potency result was “inactive”.

Turning to `O=C(N[C@H](Cc1cscn1)C(=O)N[C@@H](CC1CCCCC1)[C@@H](O)[C@@H](O)C1CC1)c1nc2ccccc2[nH]1`, the Potency entry was “inactive”. `O=C(NCCCc1ccccc1)C1CCC(CNS(=O)(=O)c2cccc3nsnc23)CC1` (stereo not given): the Potency result was “inactive”. As for `CC(C)c1ccc(NC(=O)Cn2cnc3c2c(=O)n(C)c(=O)n3C)cc1`, the Potency entry was “inactive”.

`C=C1C(=O)OC[C@@H]1C/C=C(\C)CC1CC(C)C(=O)O1` (stereo not given in full): the Potency entry is “inactive”.
